Assay outcomes as filed in PubChem.
Most compounds without a hit are left out; they make up all but 1.3% or so of the library.
EBV gp42 inh = inhibitors of Epstein-Barr virus glycoprotein 42; hit rate 0.42% among 220,000; Fluorescence polarization binding assay, mP read-out; AID 1085; inhibition, % (tested at 21.74 µM); Q1HVG2; in the data active = inhibition above about 50%
GLD-1 TGE inh = GLD-1-TGE RNA interaction inhibition (C. elegans); Q17339; purified GLD-1 + fluorescein TGE RNA, fluorescence polarization; inhibition, % at 5.96 µM; hit rate 0.44% among 320,000;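 active = percent inhibition above a per-plate cutoff, the plate mean of test compounds plus 3 SD, cut at about 30% in these data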;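 also: 0% = DMSO wells with GLD-1 and probe and 100% = wells lacking GLD-1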
Bcl-xL primary = inhibitors of human Bcl-xL; hit rate 0.7% among 320,000; AID 2129; Q07817; GST-Bcl-xL / FITC-Bim BH3 peptide fluorescence polarization; inhibition, % at 10.9 µM;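 active = inhibition above the mean of all tested compounds plus 3 SD, cutoff set per campaign, cut at about 30% in these data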;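 also: 0% = DMSO wells and 100% = unlabeled Bim-BH3 peptide competitor; inhibitors lower millipolarization by displacing the labeled peptide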
Target sequence (Q07817 whole entry, looked up): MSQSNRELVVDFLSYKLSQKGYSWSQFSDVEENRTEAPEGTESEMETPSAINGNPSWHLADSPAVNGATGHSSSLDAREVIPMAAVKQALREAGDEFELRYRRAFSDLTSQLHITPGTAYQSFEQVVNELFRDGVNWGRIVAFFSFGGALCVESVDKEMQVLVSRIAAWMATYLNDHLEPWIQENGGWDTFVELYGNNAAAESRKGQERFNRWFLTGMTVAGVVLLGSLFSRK
E coli Lon inh = inhibits E. coli Lon protease; P0A9M0; purified E. coli Lon protease, fluorescence polarization; inhibition, % at 7.94 µM; hit rate 0.42% among 360,000; AID 602123; in the data active = inhibition above about 13%, passing the limit was not always enough;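 also: 0% = enzyme with probe and DMSO and 100% = no enzyme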
MEX-5 binding = C. elegans MEX-5 TCR-2 RNA binding activity; MEX-5/FITC-TCR2 RNA binding, fluorescence polarization; stronger effect = lower value; Q9XUB2; hit rate 0.38% among 300,000; activity score (negative = inhibition of binding), % at 10 µM;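 active = inhibition past about -25% in most replicates, and total fluorescence under double the plate's negative control median, limit read from the data; inconclusive = replicates evenly split on the limit, or fluorescence at least double controls; inactive = too little inhibition in most replicates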;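 also: 0% = DMSO and -100% = 5 µM competing unlabeled TCR2 RNA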
Target sequence (Q9XUB2 whole entry, looked up): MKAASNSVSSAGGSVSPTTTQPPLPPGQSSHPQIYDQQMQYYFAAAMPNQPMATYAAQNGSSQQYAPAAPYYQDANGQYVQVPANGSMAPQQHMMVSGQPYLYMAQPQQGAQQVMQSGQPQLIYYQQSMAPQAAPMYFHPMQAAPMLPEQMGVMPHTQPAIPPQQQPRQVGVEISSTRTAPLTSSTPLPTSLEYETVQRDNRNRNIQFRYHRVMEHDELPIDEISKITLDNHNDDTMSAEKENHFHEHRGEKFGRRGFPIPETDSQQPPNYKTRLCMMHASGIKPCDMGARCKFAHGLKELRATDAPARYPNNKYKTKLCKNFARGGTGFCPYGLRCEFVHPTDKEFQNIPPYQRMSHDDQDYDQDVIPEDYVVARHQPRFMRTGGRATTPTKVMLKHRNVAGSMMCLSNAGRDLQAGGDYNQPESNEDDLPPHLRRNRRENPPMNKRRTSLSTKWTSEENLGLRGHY
GLD-1 TGE cf = GLD-1 TGE RNA interaction inhibition, confirmation; shares compounds with GLD-1 TGE inh; GLD-1/FL-TGE RNA fluorescence polarization, biochemical; inhibition, % at 5.96 µM; hit rate 10% among 550;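 active = average inhibition across triplicates above the hit cutoff set in the primary screen, cut at about 32% in these data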;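 also: 0% = GLD-1 with RNA probe and DMSO and 100% = wells lacking GLD-1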
eLon confirm = confirmation of E. coli Lon protease inhibitors. shares compounds with E coli Lon inh. purified E. coli Lon, fluorescence polarization. inhibition, % at 7.94 µM. hit rate 31% among 1,400; in the data active = inhibition above about 16%;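 also: 0% = enzyme with probe and DMSO and 100% = no enzyme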
Active calls of the source: *; ? = inconclusive; / = no result given; + = active, no number; ! = repeats disagree.

SMILES | EBV gp42 inh | GLD-1 TGE inh | Bcl-xL primary | E coli Lon inh | MEX-5 binding | eLon confirm | others
OCCC1CN(Cc2cnc(-c3cccc4ccccc34)nc2)CCN1C1CCCCC1 (stereo unspecified) | -4 | -4 | 3 | -7 | 0 | /
C#CCNC(=O)C1=C[C@@H](c2coc3ccccc3c2=O)C[C@@H](OCCCCO)O1 | -15 | 2 | 2 | 19* | 1 | 29*
CN1Cc2c(N)cccc2C(c2ccccc2)C1 (stereo unspecified) | 29 | 39* | 79* | 55*! | -6 | 75* | GLD-1 TGE cf=13
CCCCCCc1ccc(N2C[C@H](CCCCC)[C@@H](CC(=O)NCc3ccccc3)C2=O)cc1 | / | 4 | 0 | -5 | 3 | /
O=S(=O)(Nc1ncccn1)c1ccc(Nc2ncnc3ccccc23)cc1 | -7 | 2 | 3 | 20* | -6 | 81*
COc1ccc(C2Nc3ccccc3NC3=C2C(=O)CC(C)(C)C3)cc1O (stereo unspecified) | / | 2 | 7 | 19* | 1 | 9
O=C1c2ccsc2SCCN1Cc1c(Cl)cccc1Cl | 4 | -2 | 14 | 3 | 1 | /
O=c1c(-c2cc3ccccc3o2)[n+]([O-])c2ccccc2n1OCc1ccccn1 | 46 | 28 | 11 | 20* | -4 | 8
COc1cc(OC)cc(C(=O)NCc2ccc3c(c2)cc(C)n3C)c1 | 9 | 52* | 30* | 46* | 1 | 6 | GLD-1 TGE cf=7
O=C(c1cc2ccccn2n1)N1CCCC1 | -12 | / | / | / | / | /
COCCn1c(SCC(=O)c2cc(C)n(C)c2C)nc2ccccc2c1=O | 8 | 6 | 5 | 15* | -1 | 4
CCN(CC)CCN1C(=O)c2cccc3cc(N)cc(c23)C1=O | 101* | 72* | 124* | + | -69* | 53*
CCN(CC)Cc1cc(O)c(CN(CC)CC)cc1O | -15 | / | / | 35* | -39* | 30*
Cc1c(NC(=O)c2cc(Br)ccc2Cl)cccc1-n1cnnn1 | / | 1 | / | 20* | / | -4
CCCCC1C(=O)N(c2ccccc2)N(c2ccc(O)cc2)C1=O (stereo unspecified) | / | -1 | 7 | -7 | / | /
O=C(Nc1cccc(F)c1)/C(=C\c1cccnc1)NC(=O)c1ccco1 | -21 | 0 | 1 | -5 | -1 | /
CCOC(=O)C1=C(O)/C(=C\c2cccc(OC)c2)N=C1C | -31 | 3 | 11 | -8 | -3 | /
O=c1oc2ccccc2cc1-c1nc(-c2cccs2)cs1 | 113* | 139* | -4 | 39* | ? | 45*
CC(C)(C)c1cc[n+](-c2[nH]c(=O)sc2/C=N/NC([S-])=Nc2ccccc2)cc1 | 117* | 160* | 177* | 165* | ? | 71*
CCCCC1=CC2=C(c3ccco3)C(=O)C(C)(OC(=O)c3ccc(OC)cc3)C(=O)C2=CN1C(CO)CO (stereo unspecified) | -3 | 34* | 25 | 31* | -23 | 5 | GLD-1 TGE cf=15
COCCNC(=S)N1CCC2CC1c1c(Cl)cccc12 (stereo unspecified) | / | / | / | -5 | / | /
CC(/C=C/c1ccc(N(C)C)cc1)=N/N=C1/NC(=O)CC(C(=O)Nc2ccc(Cl)cc2)S1 (stereo unspecified) | -50 | -12 | -7 | -64 | 3 | /
CCOC(=O)c1ccc(N2CCOCC2)c(NC(=O)c2ccc3c(c2)OCO3)c1 | / | 1 | 0 | -3 | -2 | /
Cc1ccc(C)n1-c1sc2c(c1C#N)CCC(C)C2 (stereo unspecified) | -17 | -1 | 5 | -12 | 1 | /
O=C(CN1CCc2ccccc21)NCc1ccc2c(c1)OCO2 | -17 | -4 | 6 | 1 | 1 | /
SMILES | EBV gp42 inh | GLD-1 TGE inh | Bcl-xL primary | E coli Lon inh | MEX-5 binding | eLon confirm | others
CCC(=O)c1ccc(OCC(=O)NC2(C#N)CCCCC2)cc1 | -31 | 5 | 4 | -4 | / | /
O=C(Nc1ccc(Cl)cc1)Nc1ccc(S(=O)(=O)Nc2ncccn2)cc1 | -8 | 9 | -1 | 65* | -1 | 48*
CCC(=Nc1ccc(N)cc1)C1=C(O)C(C(=O)OC)C(C)(C)CC1=O (stereo unspecified) | -20 | 46* | 56* | 20* | -5 | 3 | GLD-1 TGE cf=-3
O=C(OCc1ccc(F)cc1)c1ccc2c(c1)-c1ccccc1C2=O | -1 | 5 | 7 | -2 | 2 | /
O=C(CCN1C(=O)C2CC=C(Cl)CC2C1=O)N1CCCCC1 (stereo unspecified) | 13 | 58* | 54* | 29* | -41* | 52*
Fc1ccc(Br)cc1C1C=C(c2ccc(Br)cc2)Nc2ncnn21 (stereo unspecified) | 7 | 7 | 10 | 3 | 1 | /
Cc1ccc(Nc2[nH]c(=O)c3ccccc3c2C(=O)c2ccccc2)cc1 | / | 5 | 3 | / | 2 | /
COCCN1C(=O)Cc2c1nc(N)c1c(N)nc(N3CCN(c4ccc(F)cc4)CC3)c(C#N)c21 | -19 | 0 | 21 | -11 | 0 | /
N#Cc1c(N)sc(=S)c2c1CCCCC2 | 49 | 56* | 87* | 20* | -26* | -49 | GLD-1 TGE cf=24
CC1(C)Oc2ccc(C(=O)N/N=C/c3ccc(O)cc3)cc2NC1=O | / | 5 | 3 | 6 | 1 | /
O=c1c(-c2ccco2)[n+]([O-])c2ccccc2n1OCc1c(F)cccc1F | -25 | 10 | 2 | -2 | 1 | /
O=C1NC(=S)/C(=C\c2ccc(-c3ccccc3Cl)o2)S1 | 60* | 60* | 58* | 48* | -42* | 20* | GLD-1 TGE cf=29
CN(C)CCCN1C(=O)c2cccc3c([N+](=O)[O-])ccc(c23)C1=O | 49 | 48* | 76* | 131* | / | 43* | GLD-1 TGE cf=22
Cc1cc2cc(CNC(=O)c3ccco3)ccc2n1C | -5 | 34* | 38* | 14* | 0 | 14 | GLD-1 TGE cf=3
N#Cc1c2c(c(=S)n(-c3ccccc3)c1N)CCCC2 | 15 | 24 | 35* | 34* | -15 | 23*
COc1cccc(C(=S)N2CCOCC2)c1OS(=O)(=O)c1ccc(Cl)cc1 | / | -5 | -2 | -19 | 1 | /
CCCCC1=CC2=C(c3ccco3)C(=O)C(C)(OC(=O)c3ccc(OC)cc3)C(=O)C2=CN1C1CC1 (stereo unspecified) | 4 | 32* | 41* | 56* | -59* | 8 | GLD-1 TGE cf=12
Cc1onc(-c2ccccc2Cl)c1C(=O)NCc1ccc2c(c1)cc(C)n2C | -1 | 68* | 66* | 36* | 0 | 15 | GLD-1 TGE cf=16
O=C(CSCc1cccc(Cl)c1)N1CCN(Cc2ccc3c(c2)OCO3)CC1 | 11 | -1 | 0 | 0 | 1 | /
COc1cc(C=Cc2nnc3c4ccccc4cnn23)cc(OC)c1OC | / | / | / | 15 | / | /
CCN=c1scc(C)n1/N=C/c1ccc(O)c(O)c1O | -6 | 5 | 15 | 25* | -17 | 22*
Nc1nn(-c2ccccc2)c2ccc([N+](=O)[O-])cc12 | / | -2 | -2 | -6 | -4 | /
COC(=O)CN(c1ccc2c(c1)OCO2)S(C)(=O)=O | 5 | 8 | 1 | 17* | -1 | 7
O=c1[nH]c2cc3c(cc2cc1CN(Cc1cccs1)Cc1nnnn1Cc1ccco1)OCCO3 | -7 | -9 | 20 | 7 | 2 | /
O=c1oc2cc(O)ccc2cc1S(=O)(=O)c1ccccc1 | / | 40* | 27 | 19* | 0 | 43* | GLD-1 TGE cf=12
